Test results reported in PubChem BioAssay AID624202 (National Center for Advancing Translational Sciences (NCATS), 2012).
Hit rate of the full screen: of about 380,000 compounds, about 4,000 (1.1%) were called active. Inconclusive results (about 3%) are left out. The full list was thinned out, with actives kept by preference. Values without a mark were called inactive. Calls follow the shape of the dose curve; as a rule, active = well fitted activation curve with a large enough effect; inconclusive = small, poorly fitted or top-dose-only effect; inactive = no such curve, though single readings can be large or run the other way.

Assay: qHTS Assay to Identify Small Molecule Activators of BRCA1 Expression; also: nearly all actives have a fitted effect of over 80% in size
Conditions: MCF7-BRCA1-FFLuc reporter, luminescence, 48 h; series mostly up to 46.1 µM; activation: at the top concentration
In short: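 Cells: MCF7-BRCA1-FFLuc, 2000/well. Exposure: 48 h, 37 °C, 5% CO2. Read: luminescence, 15 min post-substrate. Controls: genistein 10 microM (maximal activation), DMSO (neutral).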
Potency is read from the fitted curve at half-maximal effect.

Compound	Potency	activation
O=C(CS(=O)(=O)c1cccc2nsnc12)N1CCN(c2cccc(Cl)c2)CC1	–	-5.64%
COc1ccc(-c2noc(CSc3nc4ccc(C)cc4[nH]3)n2)cc1	–	-20.9%
COc1ccc(CCNC(=O)CCc2c(C)nc3c(c(C)nn3-c3ccc(C)c(C)c3)c2C)c(OC)c1OC	–	5.62%
CSc1ccc(/C=C2\NC(=O)NC2=O)cc1	–	84.5%
O=C(COc1ccccc1Cl)N1CCCCCCC1	–	33.8%
Cc1cccc(NC(=O)N2CCN(C)c3ncccc32)c1C	–	9.79%
CCOc1ccc(N(C)S(=O)(=O)c2cc(-c3cnc(C)o3)ccc2OC)cc1	–	-1.24%
O=C(CSc1nc2ccccc2c(=O)n1-c1ccccc1F)N1CCOCC1	–	-6.09%
O=C1c2ccccc2C(=O)N1c1ccc(S(=O)(=O)N2CCOCC2)c2ccccc12	–	1.74%
COc1ccc(OCc2cc(C(=O)N3CCCC3)no2)c2ccccc12	–	64.4%
Cc1cccc(OCC(O)Cn2c(=N)n(CCN3CCOCC3)c3ccccc32)c1 (centres undefined)	–	-26.8%
O=C(CSc1ncc(S(=O)(=O)c2ccc(Br)cc2)c(=O)[nH]1)Nc1ccc2c(c1)OCCO2	–	15.7%
O=C(Cn1c(=O)n(-c2ccc(F)cc2)c(=O)c2sc3ccccc3c21)NC1CCCC1	–	-12.4%
CN(CC(=O)Nc1cccc(C(F)(F)F)c1)S(=O)(=O)c1cccs1	–	14.2%
CCC(=O)N1CCc2cc(Br)cc(S(=O)(=O)NCc3ccc(Cl)cc3)c21	–	-18.8%
COc1ccc(-c2nc(C)c(CCNC(=O)c3ccc(C(F)(F)F)cc3)s2)cc1OC	–	8.95%
S=C(Nc1ccc2c(c1)OCO2)N1CCCC1	–	56.2%
CCN(CC)S(=O)(=O)c1ccc2c(c1)c(=O)c(C(=O)N1CCN(c3cccc(Cl)c3)CC1)cn2C	–	1.45%
COC(=O)c1ccc(Cn2c(SCC(=O)N(C)c3ccccc3)nc3ccccc32)cc1	–	-0.941%
COc1cc(-c2nnn(CC(=O)NCc3ccccc3)n2)cc(OC)c1OC	–	-8.64%
CCCCC(=O)Nc1ccc2c(c1)OCCO2	7.08 µM (active)	–
NS(=O)(=O)c1ccc(Nc2nc(-c3ccccc3)cs2)cc1	7.08 µM (active)	–
C/C(=N/NS(=O)(=O)c1ccccc1)c1ccc(NC(=O)C(F)(F)F)cc1	–	3.78%
CN1CCC[C@@H]1CCO[C@](C)(c1ccccc1)c1ccc(Cl)cc1	–	0%
Cc1cc(F)ccc1NS(=O)(=O)c1ccc(-n2cccn2)cc1	–	-23.9%
CCn1nnnc1SCC(=O)c1ccc(C)cc1C	6.31 µM (active)	–

Compound	Potency	activation
COc1ccc(NC(=O)CSc2nnc(-c3nnn(-c4ccc(F)cc4)c3C)o2)cc1	–	4.5%
COc1ccccc1Cn1c(CO)nc2ccccc21	–	0%
Cn1cc([N+](=O)[O-])c(C(=O)Nc2ccc3c(c2)OCCO3)n1	–	78.5%
COc1cccc(N2CCN(S(=O)(=O)c3cc(Br)cc4c3N(C(=O)C3CC3)CC4)CC2)c1	–	3.39%
CC1CN(C(=O)c2cc(COc3c(F)cccc3F)on2)CCN1C (centres undefined)	–	53.8%
COc1ccc(Cl)cc1N(C)C(=O)c1cc2c(=O)oc3ccc(C)cc3c2s1	–	12.6%
Cc1ccn(-c2cccc(-n3ccc(C)n3)n2)n1	12.6 µM (active)	–
CCN(CC)c1ccc(C(=O)OCC(=O)c2ccco2)cc1	8.91 µM (active)	–
CCN(CC)c1ccc(/C=C/c2c(C)cnc3ccc(C)cc23)cc1	–	-54.5%
COc1ccc(-n2nnc(-c3nsc(NC(=O)c4ccc(C)c(C)c4)n3)c2C)cc1Cl	–	-0.247%
COc1cccc(CNC(=O)CN2C(=O)CCc3cc(S(=O)(=O)N4CCOCC4)ccc32)c1	–	11.1%
OC(c1ccccc1)(c1ccccc1)C1CCN(CCCOc2ccccc2)CC1	–	-6.13%
CCC(C)c1ccc(NC(=S)N2CCCC2)cc1 (centres undefined)	12.6 µM (active)	–
CCc1ccccc1OCC(=O)Nc1ccc2c(c1)OCCO2	–	94.9%
CCc1ccc(CNC(=O)c2cc3cc4ccc(OC)cc4nc3o2)cc1	–	-7.1%
CO[C@H]1O[C@@H]2O[C@@]3(C)CC[C@@H]4[C@@H](C)CC[C@@H]([C@H]1C)[C@@]24OO3	–	-9.91%
CCCN(C(=O)Cn1cc(S(=O)(=O)N2CCN(c3ccccc3F)CC2)c2ccccc2c1=O)c1cccc(C)c1	–	-2.67%
C/C(=C/c1ccccc1)C(=O)N1CCN(c2ccccc2)CC1	–	-4.42%
COc1ccc(/C=C/c2ccccn2)cc1OC	–	2.23%
CC(Oc1ccc(Cl)cc1)C(=O)OCC(=O)Nc1ncc(Cl)cc1Cl (centres undefined)	–	33.4%
Cc1ccc(NC(=O)c2csc3c2CCCC3)cc1	12.6 µM (active)	–
CCN(CC)/[N+]([O-])=N/OCOC(=O)Cc1c(C)n(C(=O)c2ccc(Cl)cc2)c2ccc(OC)cc12	–	-16%
COc1ccc(C2NC(=O)N(C)C3=C2C(=O)N(c2ccc(C(=O)O)cc2)C3)cc1 (centres undefined)	–	8.52%
CCCCCn1c(CCCNC(=O)c2ccccc2OC)nc2ccccc21	–	-19.4%
O=C(N/N=C/c1cccc([N+](=O)[O-])c1)C1CC(=O)N(c2ccc(Br)cc2)C1 (centres undefined)	–	-32.2%
C=CCn1c(SCc2nnc(-c3ccccc3)o2)nnc1C(O)c1ccccc1 (centres undefined)	–	1.72%

Compound	Potency	activation
Cc1ccc(C)c(N2CCN(C(=O)CCc3c(C)nc4c(c3C)c(=O)n(C)c(=O)n4C)CC2)c1	–	-8.22%
Cc1ccccc1CSc1nnc(CCCCCNC(=O)OC(C)(C)C)o1	–	-22%
C[C@H](NC(=O)NCCc1ccccc1)C(=O)O	–	-23.9%
Cn1cccc1C(=O)OCC(=O)c1ccc(Br)s1	8.91 µM (active)	–
CCc1cccc(NC(=O)Cn2nc(CC)n3c(cc4cc(C)ccc43)c2=O)c1	–	-10.7%
COc1ccccc1-c1cc2nc(C)c(CCC(=O)NC3CCCCC3)c(C)n2n1	–	-4.32%
CCCCNc1ccc(-c2nc(-c3ccncc3)no2)cc1[N+](=O)[O-]	–	8.14%
CCc1c(O)nc(SCC(=O)N2CCCCC2)n(-c2ccccc2C)c1=O	–	6.28%
CC(=O)c1cc(-c2ccccc2)n(CCC(=O)NC2CCCCCC2)c1C	–	-25.7%
N/C(=N\OC(=O)CC1CCCCC1)c1ccccc1	–	18%
Cc1ccc(-c2nc3ccccn3c2Nc2ccc(F)cc2)o1	–	23.2%
O=C(CCn1c(=O)c2ccccc2n(Cc2ccc(Cl)cc2)c1=O)NCc1ccc2c(c1)OCO2	–	6.66%
COc1ccc(C2Nc3ccc(NC(=O)COC(C)=O)cc3C(=O)N2Cc2ccccc2)cc1COc1ccc(NC(C)=O)cc1 (centres undefined)	–	0%
Cc1ccc(-c2nc(C#N)c(NCCCn3ccnc3)o2)cc1	4.47 µM (active)	–
O=C(NCc1ccccc1)C1CCN(S(=O)(=O)c2ccc3[nH]c(=O)ccc3c2)CC1	–	-1.38%
COc1ccccc1-c1sc2ccccc2c1-c1ccc(C(C)=O)cc1	–	-15.5%
CCOc1ccc(NC(=O)c2ccc(NC(=O)COC(=O)c3ccc(NC(=O)CC#N)cc3)cc2)cc1	2.82 µM (active)	–
O=C(Cn1c(=O)n(Cc2ccccc2)c(=O)c2sc3ccccc3c21)Nc1ccccc1F	–	1.09%
CCCCC(CC)CNC(=O)C1CCN(S(=O)(=O)c2cccc3nsnc23)CC1 (centres undefined)	–	-6.65%
Cc1cccc(NC(=O)CSCC(=O)Nc2nnc(C3CC3)s2)c1	–	-38.4%
Cn1c(SCC(=O)c2ccc(F)cc2)nnc1-c1ccccn1	–	30.7%
c1ccc(Cn2nnc3c(N4CCCCC4)ncnc32)cc1	–	32%
Cn1c(SCc2c(F)cccc2Cl)nnc1-c1cnccn1	2.51 µM (active)	–
O=C(c1cnn2ccccc12)N1CCc2ccccc21	3.16 µM (active)	–
Cc1cccc(NC(=O)Cn2c(=O)n(CCC(C)C)c(=O)c3cccnc32)c1	–	-3.64%
Oc1ccc(-c2cccc(-c3ccc(O)cc3)c2)cc1	10 µM (active)	–

Compound	Potency	activation
Cc1ccsc1C(=O)NC1CCCCC1C (centres undefined)	–	23.2%
COc1ccccc1CNC(=O)CCCCn1c(=O)c2ccccc2n(CC(=O)Nc2cc(Cl)ccc2C)c1=O	–	-20.3%
CCn1cc2nc(SCc3cccc(F)c3)n(CCc3ccccc3)c(=O)c2n1	–	-31.5%
CCOC(=O)c1c(NC(=O)CSc2cn(CCNC(=O)c3cccc(C(F)(F)F)c3)c3ccccc23)sc2c1CCC2	–	10.6%
COc1ccc(NCCc2ccccn2)cc1	12.6 µM (active)	–
Cc1cc(C)c(NC(=O)CN2CCCCCC2)c(C)c1	–	86.6%
CC(=O)c1cccc(NC(=O)Nc2ccc(C)cc2)c1	14.1 µM (active)	–
Cn1c(=O)c2c(-c3ccccc3Br)n(Cc3ccccc3)cc2n(C)c1=O	–	-2.04%
CCOC(=O)c1ccc(NC(=O)C2CC(=O)NC(=Nc3ccc(C)c(C)c3)S2)cc1 (centres undefined)	inactive	–
COc1ccc(/C=C/c2ccnc3ccccc23)cc1OC	–	-23.9%
COc1ccc(C(=O)OCC(=O)c2ccc(Cl)s2)c(OC)c1OC	–	-2.37%
Cc1cc(C)c2nc(N3CCC(C(=O)NCCN4CCOCC4)CC3)sc2c1	–	32.9%
CC1CCN(C2=NC(=O)/C(=C/c3cn[nH]c3-c3ccccc3)S2)CC1	–	15.9%
CN(C(=O)c1ccccn1)c1nnc(-c2ccccn2)s1	11.2 µM (active)	–
Cc1ccc(C(=O)Nc2nc3ccc(Cl)cc3s2)o1	0.891 µM (active)	–
COc1ccc(N=C(C)c2sc3ccccc3c2O)cc1	5.01 µM (active)	–
CCS(=O)(=O)N1CCc2cc(C(=O)NCc3ccc(C)cc3)ccc21	–	0%
CCCNC(=O)c1ccc(Cn2c(SCC(N)=O)nc3ccccc3c2=O)cc1	–	-8.15%
C=C1C=C(C)n2ncc(C(=O)Nc3ccccc3O)c2N1	–	-24.1%
COc1ccc(Cc2n[nH]c(=S)n2NC(=O)Nc2ccc(C)cc2)cc1	12.6 µM (active)	–
O=S(=O)(c1ccc(C2CCCCC2)cc1)N1CCN(c2ccc(Cl)c(Cl)c2)CC1	–	3.15%
Cc1ccccc1-c1nc(CS(=O)(=O)CC(=O)Nc2cc(Cl)cc(Cl)c2)c(C)o1	–	-32.8%
O=C(CN1CCCCCC1)Nc1ccc(Br)cc1[N+](=O)[O-]	–	17.5%
O=C1N=C(N2CCOCC2)S/C1=C\C=C/c1ccccc1	–	0.869% [at 1.84 µM, scaled: vehicle 0%, 10 µM genistein 100%]
CCCN(CCC)c1ccc(C(O)c2nnc(-c3ccccc3)o2)cc1 (centres undefined)	–	24.9%
Cn1c(=O)c2c(nc(NCCc3ccccc3)n2Cc2ccccc2Br)n(C)c1=O	–	11.3%
